Results on 13 molecules are retold here after PubChem BioAssay (NCI).

What all share (experiment): NCI-60 one-dose screen, 48 h (100 = growth as untreated, 0 = no growth, -100 = all killed)
For one assay, the system named is NCI-H23 lung. The note with it: 10 µM unless noted.
In the next assay the test system is NCI-H322M lung. The note with it: 10 µM unless noted.
The next assay relates to HOP-62 NSCLC. To be noted: 10 µM unless noted.
The next assay concerns NCI-H460 lung. The note with it: 10 µM unless noted.
The subject of a further assay is NCI-H522 lung. The note with it: 10 µM.
In a further assay the test system is A549/ATCC NSCLC. To be noted: 10 µM unless noted.
Another assay deals with 786-0 renal. To be noted: 10 µM unless noted.
The next assay relates to COLO 205 colon. The note with it: 10 µM unless noted.
The subject of a further assay is HOP-92 NSCLC. To be noted: 10 µM unless noted.
Another assay has as its system NCI-H226 lung. The note with it: 10 µM.

Compounds without any hit were thinned out: in the full panel of roughly 83,000, 20% have a hit.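 Method: cells in 96-well plates; compound added at one concentration; 48 h incubation; percent growth measured; values under 10 scored active.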 Values without a mark were called inactive. The source made the active and inactive calls.

On to `O=C1C=CC(=O)N1CCCCCCCCCCN1C(=O)C=CC1=O`, for which the growth was 85.2% in the assay with NCI-H23 lung; 109% in the assay on NCI-H322M lung; 88.7% in the assay with HOP-62 NSCLC; 96.1% in the assay with NCI-H460 lung; -60.7% (active) in the assay on NCI-H522 lung; 97.4% in the assay with A549/ATCC NSCLC. The figures for the growth with 786-0 renal and in the assay on COLO 205 colon were 88.7% and 65.7%, respectively.
For the molecule `CN([N-]C(=O)CC(=O)[N-]N(C)C(=S)c1ccccc1)C(=S)c1ccccc1.[Cu+2]`, the growth in the assay with NCI-H23 lung is -73.8% (active); in the assay on NCI-H322M lung, -95.8% (active); in the assay with HOP-62 NSCLC, -98.6% (active); in the assay with NCI-H460 lung, -35.4% (active); in the assay with NCI-H522 lung, -93.4% (active); in the assay on A549/ATCC NSCLC it was -54.9% (active). Besides, the values for the growth in the assay on 786-0 renal and with COLO 205 colon were -72% (active) and -83.4% (active), respectively.
For the molecule `COc1ccc(Sc2ccc3[nH]c(=O)nc(N)c3c2)cc1`, the growth in the assay on NCI-H23 lung was 101%; with NCI-H322M lung, 96.4%; with HOP-62 NSCLC, 108%; with NCI-H522 lung, 100%; in the assay with A549/ATCC NSCLC, 80.3%; in the assay with 786-0 renal, 104%. Further, the growth in the assay with COLO 205 colon is 106%.
Regarding `O=S(=O)(/N=C1C=C/C(=N\S(=O)(=O)c2ccccc2)c2ccccc2\1)c1ccccc1`, the growth with NCI-H23 lung is 83.1%; in the assay on NCI-H322M lung it was 107%; with HOP-62 NSCLC, 90.2%; with NCI-H522 lung, 85.9%; in the assay on A549/ATCC NSCLC, 101%; in the assay with 786-0 renal it was 115%. Also, the growth with COLO 205 colon is 111%.
As for `COC(=O)/C=C1/CCC2C3CCC4=CC(=O)C(Br)CC4(C)C3C(=O)CC12C` (configuration not stated), the growth was 67.5% with NCI-H23 lung; 115% with NCI-H322M lung; 80.6% in the assay with HOP-62 NSCLC; 76.6% in the assay with HOP-92 NSCLC; 83.8% with 786-0 renal; 80.2% in the assay on COLO 205 colon.
`Clc1ccc2c(c1)C[C@H]1C[C@@H](c3cccs3)N2O1`: the growth is 106% in the assay on NCI-H23 lung; 99.7% in the assay with NCI-H322M lung; 104% in the assay with NCI-H460 lung; 69.8% in the assay on HOP-92 NSCLC; 102% in the assay on NCI-H522 lung; 98.2% with A549/ATCC NSCLC. The growth in the assay with 786-0 renal is 108%; in the assay with COLO 205 colon, 112%.
Consider `Clc1ccc(Nc2ccnc(N3CCN(c4ccnc5cc(Cl)ccc45)CC3)n2)cc1`, for which the growth in the assay with NCI-H226 lung was 62.5%; in the assay on NCI-H322M lung, 48.6%; in the assay on HOP-62 NSCLC, 47.4%; with NCI-H460 lung, 48.4%; with HOP-92 NSCLC it was 39.4%; in the assay with NCI-H522 lung, 35.1%. Moreover, the growth was 48.6% in the assay with A549/ATCC NSCLC, 48.4% with 786-0 renal and 46.5% with COLO 205 colon.
With `CC(C)(C)[Si](C)(C)OC1[C@@H](COC(N)=O)O[C@@H](n2cnc3c(N)ncnc32)[C@H]1O[Si](C)(C)C(C)(C)C` (some centres not stated), the growth is 87.9% with NCI-H23 lung; 114% in the assay with NCI-H322M lung; 95.7% with HOP-62 NSCLC; 55.3% in the assay on HOP-92 NSCLC; 67.8% in the assay on A549/ATCC NSCLC; 91.2% with 786-0 renal. Moreover, the growth in the assay on COLO 205 colon was 103%.
Turning to `CCN(CC)c1ccc(/C=C(\C#N)c2cc3ccccc3[nH]2)cc1`, the growth is 79.2% in the assay with NCI-H23 lung; 88.7% with NCI-H322M lung; 77.7% in the assay on HOP-62 NSCLC; 97% in the assay on HOP-92 NSCLC; 39.4% with A549/ATCC NSCLC; 80% with 786-0 renal. Also, the growth in the assay with COLO 205 colon is 45.3%.
`COc1ccc(OC2=C(C#N)C(=N)N3c4ccccc4Sc4ccccc4C3N2)cc1` (configuration not stated): the growth is 87.9% with NCI-H23 lung; 97.5% in the assay on NCI-H322M lung; 79.9% in the assay on HOP-62 NSCLC; 97.8% with NCI-H522 lung; 104% in the assay on A549/ATCC NSCLC; 105% in the assay with 786-0 renal. The growth in the assay with COLO 205 colon is 103%.
Regarding `N#CC1=C(N)Oc2cc(N)ccc2C1c1ccc(F)cc1` (configuration not stated), the growth in the assay with NCI-H23 lung is 81.6%; in the assay on NCI-H322M lung, 82.6%; in the assay on HOP-62 NSCLC it was 69.6%; in the assay on NCI-H522 lung, 54.1%; in the assay on A549/ATCC NSCLC, 74.2%; in the assay with 786-0 renal, 86.6%. Also, the growth in the assay with COLO 205 colon is 82.9%.
As for `Cn1c(=O)c2c(-c3ccccc3F)n(-c3ccc4c(c3)OCO4)cc2n(C)c1=O`, the growth is 95.2% in the assay with NCI-H23 lung; 102% in the assay with HOP-62 NSCLC; 99.4% in the assay on NCI-H460 lung; 91.5% with NCI-H522 lung; 99.8% in the assay with A549/ATCC NSCLC; 102% with 786-0 renal. Besides, the growth in the assay on COLO 205 colon was 106%.
As to `COc1cc2nc(N3CCC[C@H](NC4=CC(=O)c5ccccc5C4=O)C3)nc(N)c2cc1OC`, the growth in the assay on NCI-H226 lung is 107%; in the assay on NCI-H322M lung, -72.2% (active); in the assay on HOP-62 NSCLC it was 64%; in the assay with NCI-H460 lung, -65.7% (active); with HOP-92 NSCLC, 75.8%; in the assay on NCI-H522 lung, 74.4%. Further, the growth in the assay with A549/ATCC NSCLC was -80.6% (active); in the assay with 786-0 renal it was -92.7% (active); with COLO 205 colon it was -79.6% (active).
